Source: PubChem
KCNQ2 inh = rat KCNQ2 potassium channel inhibitors, primary screen, cell-based, CHO-K1, FluxOR thallium flux, B-score | Potassium voltage-gated channel subfamily KQT member 2 (Rattus norvegicus), O88943 | 20 min; hits give low values | B-score at 10 µM | hit rate 1.1% among 310,000;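 active = fluorescence ratio B-score at most minus 3 library SDs, with starting brightness B-score within 2 library SDs, cut at about -5.5 in these data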
Target sequence (O88943 whole entry, looked up): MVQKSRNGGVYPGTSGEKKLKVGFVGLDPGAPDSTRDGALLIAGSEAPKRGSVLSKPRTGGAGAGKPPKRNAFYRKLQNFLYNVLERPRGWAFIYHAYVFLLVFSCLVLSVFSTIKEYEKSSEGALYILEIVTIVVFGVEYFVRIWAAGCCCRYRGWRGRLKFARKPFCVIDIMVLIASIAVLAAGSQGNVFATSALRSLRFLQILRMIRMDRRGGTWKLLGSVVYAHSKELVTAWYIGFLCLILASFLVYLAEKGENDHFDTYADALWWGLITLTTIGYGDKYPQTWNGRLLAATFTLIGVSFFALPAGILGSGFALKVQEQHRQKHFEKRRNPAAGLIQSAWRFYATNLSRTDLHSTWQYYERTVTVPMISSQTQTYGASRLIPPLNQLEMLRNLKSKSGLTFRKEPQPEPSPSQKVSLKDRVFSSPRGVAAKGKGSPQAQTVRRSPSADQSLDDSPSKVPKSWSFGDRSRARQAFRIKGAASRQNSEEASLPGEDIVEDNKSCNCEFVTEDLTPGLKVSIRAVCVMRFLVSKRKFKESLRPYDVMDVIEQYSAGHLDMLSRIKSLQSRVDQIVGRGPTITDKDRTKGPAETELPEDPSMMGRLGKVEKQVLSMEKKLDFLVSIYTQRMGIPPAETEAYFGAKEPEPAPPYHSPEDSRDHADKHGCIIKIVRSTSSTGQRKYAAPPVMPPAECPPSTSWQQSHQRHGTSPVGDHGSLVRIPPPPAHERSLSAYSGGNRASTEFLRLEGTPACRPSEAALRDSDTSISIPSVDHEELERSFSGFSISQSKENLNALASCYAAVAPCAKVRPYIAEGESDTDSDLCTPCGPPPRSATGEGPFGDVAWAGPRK
KCNQ2 enhance = potentiators of rat KCNQ2 potassium channel; CHO-K1 KCNQ2, FluxOR thallium flux fluorescence; hits give high values; Potassium voltage-gated channel subfamily KQT member 2 (Rattus norvegicus), O88943; B-score at 10 µM; AID 2239, 2010; hit rate 0.54% among 310,000;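 active = fluorescence ratio B-score at least 3 SD of library B-scores, with initial fluorescence B-score within 3 of them, cut at about 5.3 in these data; same plate scores as AID 2156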;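 also: B-score of peak minus minimum over baseline fluorescence ratio after K+ and Tl+ stimulus; positive B-score means potentiation of KCNQ2 with more thallium influx and brighter signal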
KCNQ2 inh conf = rat KCNQ2 potassium channel inhibitors, confirmation, cell-based, thallium flux. shares compounds with KCNQ2 inh. KCNQ2-expressing cells, inhibition; hits give low values. activity change, negative = inhibition, % at 10 µM. hit rate 57% among 1,000. AID 493025, 2011
KCNQ1 spec = human KCNQ1 channel inhibition, counter-screen for KCNQ2 inhibitor project, cell-based, FluxOR thallium flux; activity change, negative = inhibition, % at 10 µM; KCNQ1-expressing cells, FluxOR thallium flux fluorescence; hits give low values; hit rate 15% among 1,000; shares compounds with KCNQ2 inh;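 active = activity change at least 3 SD of negative controls below their mean in both duplicate wells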;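 also: CHO cells stably transfected with KCNQ1 and depolarized by potassium stimulus; peak minus minimum fluorescence over baseline after thallium addition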
CHO Tl ctr = thallium flux change in parental CHO cells, counter-screen for KCNQ2 inhibitor project; shares compounds with KCNQ2 inh; hits give low values; activity change, % at 10 µM; hit rate 14% among 1,000
KCNQ2 patch conf = rat KCNQ2 channel inhibitors, confirmation, cell-based, automated patch clamp, single concentration; shares compounds with KCNQ2 inh; KCNQ2-expressing cells, automated patch clamp current; calls only at 10 µM; hit rate 49% among 550; AID 588531, 2011
Hits are given with their value; – = inactive; · = no result shown; + = active, no number. Rows were chosen to be rich in hits. Some 1.6% of all compounds tested hit in one or more screens of this group. Unless noted, no rule for the calls is given here.

SMILES	KCNQ2 inh	KCNQ2 enhance	KCNQ2 inh conf	KCNQ1 spec	CHO Tl ctr	others
CCCCn1c(NCc2ccc3c(c2)OCO3)nc2ccccc21	-8.5	–	-33%	–	–	KCNQ2 patch conf=+
O=C(CN1CCN(S(=O)(=O)c2ccc3ccccc3c2)CC1)Nc1ccc2c(c1)CCC2	–	–	·	·	·
COc1cc2c(cc1OC)CN(C(=O)CN1CCN(S(=O)(=O)c3ccc(C)c(C)c3)CC1)CC2	–	·	·	·	·
O=C(COC(=O)CCSc1ccc(Cl)cc1)NCc1ccco1	-8.1	–	–	–	–
N#CC1=C(N)NC(SCC(=O)c2ccc(Cl)cc2)=C(C#N)C12CCCC2	–	·	·	·	·
COc1ccc(CNC(=O)c2ccc(CS(=O)(=O)c3ccc(C)cc3)o2)cc1	–	–	·	·	·
O=C(Nc1cccc(-c2csc(Nc3ccccc3)n2)c1)c1ccccc1	-6.8	–	–	–	–
COc1cccc(C(=O)NCC(c2cccs2)N2CCc3ccccc32)c1 (centres undefined)	–	·	·	·	·
O=C(c1cc(-c2ccco2)on1)N1CCN(C(c2ccccc2)c2ccccc2)CC1	-7.7	–	-29%	–	–	KCNQ2 patch conf=–
O=C(c1cccs1)N1CCCC(c2nc3c(nnn3Cc3ccccc3Cl)c(=O)[nH]2)C1 (centres undefined)	–	·	·	·	·
CN(C)CCCNC(=O)c1ccccn1	–	–	·	·	·
CC1(C)CC(NC(=O)c2cc(Cl)ccc2Cl)CC(C)(C)N1	–	·	·	·	·
O=C(NCc1ccco1)c1ccc(-c2ccccc2Cl)o1	-7.11	–	–	–	–
Cc1cccc(-c2nc(CN3CCCC(C(=O)NC4CCCC4)C3)c(C)o2)c1 (centres undefined)	–	·	·	·	·
CCN1CCN(c2cc(N3CCc4ccccc4C3)c(F)cc2[N+](=O)[O-])CC1	-6.9	–	-29%	–	–
Cc1occc1-c1nnc(SCC(=O)Nc2ccccc2-c2ccccc2)n1C	–	–	·	·	·
Cc1ccc(-c2cc(C(=O)N3CC(C)OC(C)C3)c3ccccc3n2)o1 (centres undefined)	-11	–	-33%	–	–	KCNQ2 patch conf=+
COCC(=O)Nc1sc2c(c1C(=O)OC)CCCC2	–	·	·	·	·
Cc1ccc2c(C)c(C(=O)N3CCN(Cc4ccc5c(c4)OCO5)CC3)oc2c1C	-6.9	–	–	–	–
Cc1cc2nc(CS(=O)(=O)c3ccccc3)cc(=O)n2[nH]1	–	–	·	·	·
C/C(=C\C(=O)c1ccc(Br)cc1)NCc1ccc2c(c1)OCO2	-6.9	–	-17%	–	–	KCNQ2 patch conf=–
O=C1CCC(C(=O)N2CCCCCC2)CN1Cc1cccc(C(F)(F)F)c1 (centres undefined)	–	·	·	·	·
COCCCN(C(=S)Nc1cc(Cl)cc(Cl)c1)C(C)c1ccccn1 (centres undefined)	-8.5	–	–	–	–
CC1CC(C)CN(C(=O)C(Cc2ccccc2)NC(=O)c2ccccc2)C1 (centres undefined)	-6.97	–	–	–	–
CC(Oc1ccc(F)cc1)C(=O)N(CCC1=CCCCC1)c1c(N)n(Cc2ccccc2)c(=O)[nH]c1=O (centres undefined)	–	·	·	·	·
SMILES	KCNQ2 inh	KCNQ2 enhance	KCNQ2 inh conf	KCNQ1 spec	CHO Tl ctr	others
Cc1cc(C(=O)CSc2ccc(Cl)cc2)cc(C)c1OC(=S)N(C)C	-8.7	–	–	–	–
COc1ccc(N(C)C(=O)Cc2c(C(=O)O)n(C)c3ccccc23)c(OC)c1	–	–	·	·	·
C=C(C)CNC(=S)N/N=C/C1=CCC2CC1C2(C)C (centres undefined)	–	–	·	·	·
O=C(CN1C(=O)NC2(CCCC2)C1=O)Nc1nc2ccc(F)cc2s1	–	–	·	·	·
Cc1cccc(NC(=O)CN2CCN(C(=O)C3CCCO3)CC2)c1C (centres undefined)	–	·	·	·	·
CCc1nc2ccc(F)cc2c(C(=O)NC2CCCCC2C)c1C (centres undefined)	-7.1	–	-26%	–	–	KCNQ2 patch conf=+
Cc1cccc(COCC(Cc2ccccc2)N2CCN(C(=O)c3cc(Cl)cc(Cl)c3)CCC2=O)c1 (centres undefined)	–	·	·	·	·
COc1ccccc1Nc1nc(N)nc(CN2CCN(Cc3ccccc3)CC2)n1	-9.9	–	-18%	–	–	KCNQ2 patch conf=–
COc1ccccc1CNC(=O)C(CC(C)C)NC(=O)C1CCC(C)CC1 (centres undefined)	-8.17	–	-28.0%	–	–	KCNQ2 patch conf=+
COc1ccc(CCNC(=O)c2ccc3c(c2)N(Cc2ccc(F)cc2)CCS3)c(OC)c1	-8.1	–	–	–	–
Cc1noc(C)c1CSc1nc2ccccc2c(=O)n1-c1ccc(F)cc1F	-7.3	–	-20%	–	–	KCNQ2 patch conf=+
N=C1/C(=C/c2cccs2)C(=O)N=C2SN=C(SCc3ccccc3)N12	–	–	·	·	·
CCn1cc(C(=S)N2CCC(C(N)=O)CC2)c2ccccc21	–	–	·	·	·
COc1ccc(CN(C)CC2CCCN(CCc3ccc(F)cc3)C2)c(OC)c1OC (centres undefined)	–	·	·	·	·
O=C(Cc1ccccc1)NC1c2ccccc2-c2ccccc21	-6.75	–	–	–	–
NC(=O)C1CCN(C(=O)c2ccc(OCC(=O)Nc3cccc(C(F)(F)F)c3)cc2)CC1	–	·	·	·	·
Cc1ncc([N+](=O)[O-])n1CC(=O)Nc1ccc2c(c1)OCO2	–	–	·	·	·
CC(C)C[C@H](NC(=O)N1CCn2c1nc1ccccc12)C(=O)NCCc1ccccc1	–	·	·	·	·
O=C(CSc1nc2nc(-c3cccs3)cc(C(F)(F)F)c2c(=O)[nH]1)Nc1ccc(F)c(F)c1	–	–	·	·	·
O=C(C1CCOCC1)N1CCC(CO)(CCc2ccccc2)CC1	–	·	·	·	·
COc1ccc(C(=O)NCCN2CCCC2)cc1[N+](=O)[O-]	–	–	·	·	·
CC(C)c1ccc(/C=N/NC(=O)c2cccc(Cl)c2)cc1	–	·	·	·	·
Cc1ccc(C(c2nnnn2C2CCCCC2)N(C)C2CCCCC2)cc1 (centres undefined)	-8.3	–	–	–	–
COC(CNC(=O)CCc1c(C)nc2c(-c3ccccc3)c(C)nn2c1C)OC	–	·	·	·	·
N#CC1=C(N)N(c2ncn[nH]2)C2=C(C(=O)CCC2)C1c1ccccc1 (centres undefined)	–	·	·	·	·
COc1ccccc1CNC(=O)CSc1ccc(Br)cc1	–	·	·	·	·
COc1cccc(OC)c1C(=O)Nc1ccccc1Sc1ccccc1	-6.98	–	–	–	–
Nc1cccc(P(=O)(c2ccccc2)c2ccccc2)c1	–	·	·	·	·
O=C(c1ccccc1)c1n[nH]c(-c2ccccc2)cc1=O	–	·	·	·	·
